Experimental data reported in PubChem BioAssay AID624330 (Southern Research Specialized Biocontainment Screening …, 2012).
Hit rate of the full screen: of about 340,000 compounds, about 2,100 (0.62%) were called active.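 Rule for the calls: active = first-screen hits whose inhibition reached a set limit at any dose in the follow-up dose series; inconclusive = inhibition above the set first-screen limit but never retested; inactive = the rest.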 Not all results are given here. Results with a measured potency or affinity are listed apart.

Each molecule was assayed against Rac GTPase-activating protein 1 (Homo sapiens) (UniProt Q9H0H5) (assay: MgcRacGAP GTPase-activating activity inhibitors, confirmation, biochemical, ADP Hunter fluorescence, primary and confirmatory (AID 624330;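 note: fluorescence reports GDP produced by GAP-driven GTP hydrolysis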)). Conditions: MgcRacGAP-stimulated Rac1 GTP hydrolysis, at 30 µM, hits give high values, GST-tagged Rac1 F28L mutant substrate.
Rac GTPase-activating protein 1 (Homo sapiens), sequence (Q9H0H5 whole entry, looked up): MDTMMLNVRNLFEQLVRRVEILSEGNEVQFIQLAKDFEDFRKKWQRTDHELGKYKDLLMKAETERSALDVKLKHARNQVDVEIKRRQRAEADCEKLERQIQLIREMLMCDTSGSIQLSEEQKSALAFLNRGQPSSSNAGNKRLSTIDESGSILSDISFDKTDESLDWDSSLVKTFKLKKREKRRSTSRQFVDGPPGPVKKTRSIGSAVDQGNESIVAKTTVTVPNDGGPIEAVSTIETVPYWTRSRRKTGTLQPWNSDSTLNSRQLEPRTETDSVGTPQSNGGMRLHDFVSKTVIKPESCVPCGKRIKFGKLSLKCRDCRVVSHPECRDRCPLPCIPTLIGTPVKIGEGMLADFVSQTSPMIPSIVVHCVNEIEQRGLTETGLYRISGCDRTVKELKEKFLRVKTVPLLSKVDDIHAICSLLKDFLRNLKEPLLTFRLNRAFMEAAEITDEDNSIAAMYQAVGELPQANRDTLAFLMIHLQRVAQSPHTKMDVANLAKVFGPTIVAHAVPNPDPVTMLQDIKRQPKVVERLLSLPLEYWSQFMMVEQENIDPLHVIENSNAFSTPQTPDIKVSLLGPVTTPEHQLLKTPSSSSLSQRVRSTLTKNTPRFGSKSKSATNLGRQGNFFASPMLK

inhibition, inactive:
O=C(Cn1c(=O)cnc2ccccc21)Nc1cc(Cl)ccc1N1CCOCC1 -4.21%, CCN(CC(=O)Nc1ccc(OC)cc1)CC(=O)Nc1sc2c(c1C(=O)OC)CCCC2 3.58%, CCCC(=O)NC1=C(Cl)C(=O)c2ccccc2C1=O 24.7%, CCC(=O)Nc1c(C)cc(C)cc1Cl 12.3%, Cc1cccc(NC(=O)CN2CCN(C(=O)CN3C(=O)NC4(CCCCC4C)C3=O)CC2)c1C (centres undefined) 7.46%, CCN(CC)c1ccc(/C=N/Nc2ccccc2)c(O)c1 5.91%, CCN(CC)c1ccc(/C=N/NC(=O)c2ccco2)c(O)c1 9.97%, CCN(CC)c1ccc(/C=N/Nc2nc(C)cc(=O)[nH]2)c(O)c1 22.4%, CCN(CC)c1ccc(/C=N/Nc2ccc(C)cc2)c(O)c1 11.6%, CCOC(=O)N/N=C/c1ccc(F)cc1F 3.61%, CCN(CC)c1ccc(/C=N/NC(=S)NCc2ccccc2)c(O)c1 12.5%, CCN(CC)c1ccc(/C=N/NC(=O)c2ccoc2C)c(O)c1 2.9%, CCN(CC)c1ccc(/C=N/NC(=O)Cc2cccs2)c(O)c1 -34.9%, CCOc1ccc(N(CC(=O)Nc2cc(Cl)ccc2C)S(C)(=O)=O)cc1 -0.16%, CCOc1ccc(CC(=NCCO)C2=C(O)CC(C)(C)CC2=O)cc1OCC 2.19%, Cn1c(=O)oc2cc(S(=O)(=O)NCCN3CCc4ccccc4C3)ccc21 -3.64%, CCN(CC)C(=O)CN1C(=O)C(=O)c2ccccc21 6.56%, Nc1ccn(CCCN2CCN(Cc3cccc4ccccc34)CC2)c(=O)n1 19.7%, Cc1ccccc1N1CCN(C(=O)NCc2cccc(Cl)c2)CC1 2.37%, Cc1ccc(S(=O)(=O)N2CCC(C(=O)NC3CCCCC3C)CC2)cc1 (centres undefined) 17.3%, O=C(c1ccc(Cn2c(=O)[nH]c3ccccc3c2=O)cc1)N1CCN(c2ccccc2)CC1 -4.78%, CC(NC(=O)CCC(=O)NC(C)C1COc2ccccc2O1)C1COc2ccccc2O1 (centres undefined) 6.94%, CCOC(=O)CCNCC1COc2ccccc2O1 (centres undefined) 0.26%, COc1ccc2nc(NC(=O)CN(C)S(=O)(=O)c3cccs3)sc2c1 2.51%, Cc1c(C(=O)NC2CC(=O)N(c3ccc4c(c3)OCCO4)C2)cccc1[N+](=O)[O-] (centres undefined) 10.5%, O=S(=O)(Nc1ccc(-c2ccc(NS(=O)(=O)c3ccccc3)cc2)cc1)c1ccccc1 -20.9%, COc1ccc(NC(=O)/C(Cl)=C(/Cl)S(=O)(=O)Cc2ccccc2)cn1 25.6%, COc1ccc(NC(=O)C(Cl)=C(Cl)Cl)cn1 6.63%, COc1ccc(CS(=O)(=O)/C(Cl)=C(/Cl)C(=O)Nc2ccc(OC)nc2)cc1 19.4%, COc1ccc(NC(=O)Cc2ccccc2)cn1 3.42%, CC(C)(C)c1nnc2cccc(Cl)n12 0.67%, CCN1C(=O)[C@H]2[C@@H](c3ccc(-c4ccc(C(C)=O)cc4)c(OC)c3)N3CCCC[C@@]3(C(=O)OC)[C@H]2C1=O 5.29%, CCc1cc(=O)oc2cc(OC(C)C(=O)NCc3ccccn3)ccc12 (centres undefined) 7.67%, C/C(=N\NC(=O)c1ccc(NS(=O)(=O)c2cccs2)cc1)c1ccc(C(C)(C)C)cc1 8.43%, COCCNc1nc(CSc2ccccc2)nc2sc(C)c(C)c12 8.51%, COCCNCc1ccccc1 -2.56%, Cc1cc(C)cc(NC(=S)N2CCC(NC(=O)c3ccc(F)cc3)CC2)c1 4.86%, CCOc1ccc(NC(=O)C(NC(=O)C2CCC(C)CC2)C(C)C)cc1 (centres undefined) 8.67%, COc1ccc(-c2cc(-c3ccc(O)cc3)nc(N)c2C#N)cc1OC 11.9%, COc1cc(-c2cc(-c3ccc(F)cc3)nc(N)c2C#N)ccc1O 40.9%, CCOc1cc(-c2cc(-c3ccccc3)nc(N)c2C#N)ccc1O 38.4%, CCCc1cc(-c2ccc(O)c(OCC)c2)c(C#N)c(N)n1 -0.99%, COc1cc(/C=C(\C#N)c2[nH]nc(N)c2C#N)cc(OC)c1O 0.59%, CCOc1cc(-c2cc(-c3ccc(C)cc3)nc(N)c2C#N)ccc1O 16.3%, CCN(CC(=O)Nc1ccc(C#N)cc1)CC(=O)Nc1ccc2c(c1)OCCO2 4.07%, CCNC(=O)N1CCC(n2nccc2NC(=O)CCCc2ccccc2)CC1 6.88%, COc1ccccc1OCCC(=O)Nc1ccc2c(c1)OCO2 2.43%, C=CC[N+](C)(C)CCN1C(=O)C2C(c3ccccc3)C=CC(c3ccccc3)C2C1=O (centres undefined) -0.41%, C=CCC(NCc1ccco1)c1ccc(OC)c(OC)c1 (centres undefined) -6.08%, O=C(Oc1ccc2c(c1)OCC2=O)c1ccccc1 0.9%, O=c1oc(-c2cccc(S(=O)(=O)N3CCOCC3)c2)nc2ccccc12 13.7%, Cc1cccc(NC(=S)NC(=O)/C=C/c2ccccc2)n1 -2.63%, CC(C)(C)c1ccc(C(=O)NCC(=O)N2CCC3(CC2)NCCc2[nH]cnc23)cc1 11%, Cc1cccc(/C=N\NC(=O)c2ccccc2-n2cccc2)c1 5.46%, CCOc1cc(/C=N/NC(=O)c2cc(C)n(-c3ccc(F)cc3)c2C)ccc1O 16.4%, O=C(N/N=C\c1ccccc1)c1ccccc1-n1cccc1 6.39%, O=C(COc1ccccc1-c1ccccc1)N/N=C/c1ccc2ccccc2c1 6.35%, O=C(N/N=C/c1ccc[nH]1)c1ccccc1OCc1ccc(F)cc1 9.06%, O=C(N/N=C\c1ccc(O)c([N+](=O)[O-])c1)c1ccccc1-n1cccc1 -4.94%, COc1cc(/C=N/NC(=O)c2ccccc2O)ccc1OCC(=O)Nc1ccccc1 14.4%, O=C(N/N=C/c1ccc(Br)cc1)c1ccccc1-n1cccc1 10.6%, CC(=O)c1cccc(S(=O)(=O)NC2CCCCCC2)c1 1.69%, COc1ccc(C(C(=O)NC2CCCCC2)N(Cc2ccco2)C(=O)c2ccccn2)c(OC)c1 (centres undefined) 10.7%, CCCN(CCC)C(=O)c1ccc2c(c1)S(=O)(=O)c1ccccc1C2=O 6.12%, NC(=S)Nc1ccc(S(=O)(=O)c2ccc(NC(N)=S)cc2)cc1 10.8%, CC1(C)C(=O)OC(c2c3ccccc3cc3ccccc23)C(C)(C)C1=O (centres undefined) 1.71%, CC(NS(=O)(=O)c1cccc(S(=O)(=O)c2ccccc2)c1)C(=O)O (centres undefined) -5.11%, CCOC(=O)N1CCN(C(=O)c2cccc(S(=O)(=O)Nc3ccc(F)cc3)c2)CC1 4.83%, CCOC(=O)C1CCN(c2c(N3CCCC(C(=O)OCC)C3)c(=O)c2=O)CC1 (centres undefined) 4.65%, CN(C)CCNC(=O)c1onc(CSc2nc3ccccc3[nH]2)c1C(=O)NCCN(C)C 17.3%, Brc1ccc(-c2ccc(/C=N/Nc3nc4ccccc4[nH]3)o2)cc1 3.17%, COCCNC(=O)/C(C#N)=C/c1ccc(C(=O)O)cc1 0.25%, COc1cccc(C(=O)N2CCn3c2nc2ccccc23)c1 8.54%, O=C(Nc1nnc(C2CCCCC2)s1)C1CC(=O)N(c2ccc(F)cc2)C1 (centres undefined) 3.31%, COc1ccc(NC(=O)CSc2ccc3ccccc3c2)cc1S(=O)(=O)N1CCCCC1 8.21%, COc1cccc2c(N/N=C/c3ccc(O)c(O)c3)cc(C)nc12 27.1%, COc1ccc(/C=N/Nc2cc(C)nc3ccccc23)cc1 14.7%, Cc1ccc2nc(C)cc(N/N=C/c3cccc(O)c3)c2c1 14.1%, COc1cccc2c(N/N=C/c3ccccc3)cc(C)nc12 11%, N#Cc1nc(COc2ccc(F)cc2)oc1N1CCC(Cc2ccccc2)CC1 0.56%, N#Cc1ccc(N/N=C/c2ccccc2)c([N+](=O)[O-])c1 2.61%, Cc1sc(NC(=O)c2ccc(F)cc2)c(CN2CCCCCC2)c1C 13.7%, CCn1c(CC(=O)Nc2ccc(Cl)c(Cl)c2)nnc1SCc1ccc(Cl)cc1 11.6%, Cc1sc2ncn(CC(=O)N3CCCCC3)c(=O)c2c1C 6.45%, O=C(Nc1ccncc1)C1CC(=O)N(c2ccccc2)C1 (centres undefined) 0.29%, CCN1C(=O)[C@H]2[C@@H](c3ccc(Cl)cc3)N3C(=O)CN(Cc4ccccc4)C(=O)[C@@]3(C)[C@H]2C1=O 5.83%, N#CCCNc1ccc(OCCC#N)cc1 11.4%, CCOc1ccc(NCCC#N)cc1 30.3%, CCC(=O)Nc1cccc(C(=O)/C=C/c2cc(Br)ccc2OC)c1 7.87%, CCC(CO)N=C1CC(C)(C)CC(=O)/C1=C(/O)CCCN1C(=O)c2ccccc2C1=O (centres undefined) 0.34%, COc1cc2nc(N3CCN(C(=O)c4ccco4)CC3)nc(N)c2cc1OC 17.7%, COc1cc2nc(N3CCN(c4cc(C)ccc4C)CC3)nc(N)c2cc1OC 4.78%, COC(=O)[C@H](CC(C)C)NC(=O)NCCCc1ccccc1 3.77%, O=C(CCNS(=O)(=O)c1cccc2nsnc12)NCCC1=CCCCC1 11.7%
